± gives the standard deviation of the averaged measurements.

In this test the test system is AEK1 (Tb927.3.2440). Kind of test: percent reduction in TR-FRET probe signal relative to DMSO control; higher = stronger displacement of ATP-site probe (binding). The following applies: 1 µM; incubation time 1 h. Background: TR-FRET usually uses a lanthanide donor and a delayed reading to cut background.
As for `COCCOc1cnc2ccn([C@H](C)c3nnc4c(F)cc(-c5cnn(C)c5)cn34)c(=O)c2c1`, the “percent reduction in TR-FRET probe signal” value (“percent reduction” for short) worked out at 5.44 ± 17%. Next, `COc1ccc(S(=O)(=O)N(C(C)=O)c2ccccc2/C=C/c2cc[n+]([O-])cc2)cc1`: -0.117 ± 12%. Next, `CN([C@@H](Cc1ccc(OS(=O)(=O)c2cccc3cnccc23)cc1)C(=O)N1CCN(c2ccccc2)CC1)S(=O)(=O)c1cccc2cnccc12`: 0.31 ± 8.8%; `CN(c1ncccc1CNc1nc(Nc2ccc3c(c2)CC(=O)N3)ncc1C(F)(F)F)S(C)(=O)=O`: 46.8 ± 0.66%. For `O=C(NCCCNc1nc(Nc2cccc(NC(=O)N3CCCC3)c2)ncc1I)c1cccs1`, the “percent reduction” value is -0.457 ± 1.2%. Next, `COc1ccc(CNC(=O)Nc2ncc([N+](=O)[O-])s2)cc1`: -3.27 ± 4.3%. With `NC(=O)c1cccc(-c2cc(Nc3ccc(OC(F)(F)F)cc3)ncn2)c1` the figure was -4.38 ± 9.6%; with `CC(=O)c1c(C)c2cnc(Nc3ccc(N4CCNCC4)cn3)nc2n(C2CCCC2)c1=O.Cl`, -16.8 ± 5.1%.

As to `COc1ccc(-c2ccc3ncc4c(c3c2)n(-c2ccc(N3CCNCC3)c(C(F)(F)F)c2)c(=O)n4C)cn1.O=C(O)/C=C\C(=O)O`, the “percent reduction” value is -5.09 ± 8.7%. In the case of `NC(=O)Nc1sc(-c2ccc(F)cc2)cc1C(N)=O`, the “percent reduction” value stood at 10.6 ± 8.8%. With `CCOc1cc2ncc(C#N)c(Nc3ccc(F)c(Cl)c3)c2cc1NC(=O)/C=C/CN(C)C` [Pelitinib (EKB-569)] the figure was 4.14 ± 4.7%; with `Cl.N=C(N)NC(=N)NCCc1ccccc1` [Phenformin HCl], 12.1 ± 8.3%. Next, `CC(C)(C)c1cnc(CSc2cnc(NC(=O)C3CCNCC3)s2)o1`: -4.82 ± 4.6%; `CN1CCC(CNc2ccc3ncc(-c4cccc(OC(F)(F)F)c4)n3n2)CC1` [SGI-1776 free base]: 30 ± 15%; `O=C(Nc1c[nH]nc1-c1nc2cc(CN3CCOCC3)ccc2[nH]1)NC1CC1`: 52 ± 14%.

With `Cc1cc(Nc2ncc3c(n2)N(C)C(=O)N(c2cc(NC(=O)c4cccc(C(F)(F)F)c4)ccc2C)C3)n(C)n1`, the “percent reduction” value is 5.55 ± 14%. In the case of `O=C(c1ccc(/C=C/c2n[nH]c3ccccc23)cc1)N1CCNCC1`, the “percent reduction” value was determined as 51.6 ± 14%.

Consider `CNC(=O)c1cc(Oc2ccc(NC(=O)Nc3ccc(Cl)c(C(F)(F)F)c3)c(F)c2)ccn1` [Regorafenib (BAY 73-4506)], for which the “percent reduction” value is 11.5 ± 5.7%. For the compound `C[C@H](NC(=O)/C(C#N)=C/c1cccc(Br)n1)c1ccccc1`, the “percent reduction” value is -10.8 ± 3.7%. Regarding `Nc1ccc(-c2ccc3ncc4ccc(=O)n(-c5cccc(C(F)(F)F)c5)c4c3c2)cn1` [Torin 2], the “percent reduction” value amounted to 1.07 ± 4.9%.

Regarding `Cc1c[nH]c2nc(Nc3ccc(N4CCN(C)CC4)c(F)c3)nc(-c3cccc(CC#N)c3)c12`, the “percent reduction” value amounted to 56.3 ± 2%. With `C=CC(=O)N1CCCC(n2c(=O)n(-c3ccc(Oc4ccccc4)cc3)c3c(N)ncnc32)C1` (stereo not drawn) [ONO-4059 analogue] the figure was 4.33 ± 16%; with `C[C@@H](Oc1cc(-n2cnc3ccc(CN4CCN(C)CC4)cc32)sc1C(N)=O)c1ccccc1C(F)(F)F`, 2.7 ± 0.28%. With `CCN(CC)CCCC(C)Nc1nc(C)cc(Nc2ccc3nc(C)cc(N)c3c2)n1.Cl.Cl.Cl` (stereo not drawn) the figure was -2.65 ± 9%; with `COc1cc(F)c(F)c(Nc2ccc(I)cc2F)c1NS(=O)(=O)C1(C[C@H](O)CO)CC1` [Refametinib (RDEA119, Bay 86-9766)], -1.27 ± 14%.

With `CN1CCC(COc2cnc(-c3cccc(Cn4nc(-c5cccc(C#N)c5)ccc4=O)c3)nc2)CC1`, the “percent reduction” value was 6 ± 15%.

Turning to `CC(C)(C)c1ccc(S(=O)(=O)/C=C/C#N)cc1`, the “percent reduction” value was -17 ± 7.6%. `CCCS(=O)(=O)Nc1ccc(F)c(C(=O)c2c[nH]c3ncc(Cl)cc23)c1F`: the “percent reduction” value is -8.04 ± 4.3%. As to `COc1cc2ncnc(Nc3ccc(F)c(Cl)c3)c2cc1NC(=O)/C=C/CN1CCCCC1`, the “percent reduction” value was -9.62 ± 5%. In the case of `COc1cc2c(Nc3ccc(NC(=O)c4ccccc4)cc3)ncnc2cc1OCCCN1CCOCC1`, the “percent reduction” value was determined as 4.13 ± 16%. Next, `CCCCCCCCCCCCc1ccc(S(=O)(=O)Nc2nncs2)cc1`: 11.2 ± 4.2%; `COc1cc2ncnc(Nc3cccc(Cl)c3)c2cc1OC` [AG-1478 (Tyrphostin AG-1478)]: 0.453 ± 6.3%; `CC(C)n1nc(-c2ccc3oc(N)nc3c2)c2c(N)ncnc21`: -2.53 ± 6.7%. With `C[C@@H]1COC(Nc2ccc3ncnc(Nc4ccc(OCc5nccs5)c(Cl)c4)c3c2)=N1` [Varlitinib] the figure was 11.3 ± 2.9%. For `CNC(=O)c1ccccc1Nc1nc(Nc2ccc(N3CCOCC3)cc2OC)ncc1Cl`, the “percent reduction” value was found to be 25.1 ± 15%. With `CC(C)c1cnn2c(NCc3ccccc3)cc(NCCCCCCN)nc12.Cl`, the “percent reduction” value is -3.89 ± 4.8%.

For the compound `O=C1Nc2ccccc2/C1=C1\Nc2ccccc2C1=O` [Indirubin], the “percent reduction” value is -2.5 ± 6.6%. As for `CCN(CCO)CCCOc1ccc2c(Nc3cc(CC(=O)Nc4cccc(F)c4)n[nH]3)ncnc2c1` [Barasertib (AZD1152-HQPA)], the “percent reduction” value was -5.79 ± 4.7%.

For the origin of these results see the supplement of paper PMC10720658.
